Laboratory results reported in ChEMBL document CHEMBL2218924, “A broad activity screen in support of a chemogenomic map for kinase signalling research and drug discovery” (Biochem J, 2013).

Experiments:
[1] = target: T1, Testis-specific serine/threonine-protein kinase 1 (Homo sapiens) (UniProt Q9BXA7); conditions: at 1 µM
T1 sequence (whole entry): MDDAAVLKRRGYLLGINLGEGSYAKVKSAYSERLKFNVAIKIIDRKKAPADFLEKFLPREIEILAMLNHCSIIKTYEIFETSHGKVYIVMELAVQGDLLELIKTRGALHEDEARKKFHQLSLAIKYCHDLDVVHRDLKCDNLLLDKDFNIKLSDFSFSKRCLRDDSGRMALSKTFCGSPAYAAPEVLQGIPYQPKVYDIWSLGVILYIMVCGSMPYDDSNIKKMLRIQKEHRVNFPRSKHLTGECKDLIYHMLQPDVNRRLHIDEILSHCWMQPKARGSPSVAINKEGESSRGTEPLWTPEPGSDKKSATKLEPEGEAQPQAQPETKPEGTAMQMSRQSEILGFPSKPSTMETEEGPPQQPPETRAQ

[2] = target: T1, Testis-specific serine/threonine-protein kinase 1 (Homo sapiens); conditions: at 10 µM
[3] = target: T2, Testis-specific serine/threonine-protein kinase 2 (Homo sapiens) (UniProt Q96PF2); conditions: at 10 µM
T2 sequence (whole entry): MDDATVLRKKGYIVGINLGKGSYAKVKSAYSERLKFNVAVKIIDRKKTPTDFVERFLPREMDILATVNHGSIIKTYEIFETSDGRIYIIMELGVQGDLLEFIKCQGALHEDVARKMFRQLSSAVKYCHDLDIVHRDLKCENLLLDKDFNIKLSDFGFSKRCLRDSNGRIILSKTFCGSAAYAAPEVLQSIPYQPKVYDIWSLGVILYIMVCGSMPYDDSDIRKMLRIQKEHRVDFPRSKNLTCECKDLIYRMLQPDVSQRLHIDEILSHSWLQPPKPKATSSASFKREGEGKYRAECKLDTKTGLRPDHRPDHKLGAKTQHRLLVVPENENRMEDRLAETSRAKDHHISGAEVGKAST

[4] = target: T3, Tyrosine-protein kinase Tec (Homo sapiens) (UniProt P42680); conditions: at 1 µM
T3 sequence (whole entry): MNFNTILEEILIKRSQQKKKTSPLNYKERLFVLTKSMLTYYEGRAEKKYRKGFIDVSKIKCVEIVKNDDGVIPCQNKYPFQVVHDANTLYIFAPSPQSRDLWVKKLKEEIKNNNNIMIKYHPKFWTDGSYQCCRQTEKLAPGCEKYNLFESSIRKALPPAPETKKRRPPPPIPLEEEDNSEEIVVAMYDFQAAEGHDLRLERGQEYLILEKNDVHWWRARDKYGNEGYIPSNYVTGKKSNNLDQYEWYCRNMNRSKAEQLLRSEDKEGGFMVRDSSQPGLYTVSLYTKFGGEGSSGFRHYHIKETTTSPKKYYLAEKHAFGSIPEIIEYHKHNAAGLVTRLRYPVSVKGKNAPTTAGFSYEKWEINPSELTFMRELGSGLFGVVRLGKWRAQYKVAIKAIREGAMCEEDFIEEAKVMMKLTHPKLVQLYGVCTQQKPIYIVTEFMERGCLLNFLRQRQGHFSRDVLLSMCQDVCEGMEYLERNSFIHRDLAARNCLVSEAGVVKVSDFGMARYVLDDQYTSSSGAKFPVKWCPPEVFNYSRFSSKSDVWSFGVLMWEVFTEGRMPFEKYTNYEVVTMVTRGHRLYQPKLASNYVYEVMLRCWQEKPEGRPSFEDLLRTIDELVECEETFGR

[5] = target: T3, Tyrosine-protein kinase Tec (Homo sapiens); conditions: at 10 µM
[6] = target: Angiopoietin-1 receptor (Homo sapiens) (UniProt Q02763); conditions: at 1 µM
[7] = target: Angiopoietin-1 receptor (Homo sapiens) (UniProt Q02763); conditions: at 10 µM
[8] = target: High affinity nerve growth factor receptor (Homo sapiens) (UniProt P04629); conditions: at 1 µM
[9] = target: High affinity nerve growth factor receptor (Homo sapiens) (UniProt P04629); conditions: at 10 µM
[10] = target: T4, Tyrosine-protein kinase TXK (Homo sapiens) (UniProt P42681); conditions: at 1 µM
T4 sequence (whole entry): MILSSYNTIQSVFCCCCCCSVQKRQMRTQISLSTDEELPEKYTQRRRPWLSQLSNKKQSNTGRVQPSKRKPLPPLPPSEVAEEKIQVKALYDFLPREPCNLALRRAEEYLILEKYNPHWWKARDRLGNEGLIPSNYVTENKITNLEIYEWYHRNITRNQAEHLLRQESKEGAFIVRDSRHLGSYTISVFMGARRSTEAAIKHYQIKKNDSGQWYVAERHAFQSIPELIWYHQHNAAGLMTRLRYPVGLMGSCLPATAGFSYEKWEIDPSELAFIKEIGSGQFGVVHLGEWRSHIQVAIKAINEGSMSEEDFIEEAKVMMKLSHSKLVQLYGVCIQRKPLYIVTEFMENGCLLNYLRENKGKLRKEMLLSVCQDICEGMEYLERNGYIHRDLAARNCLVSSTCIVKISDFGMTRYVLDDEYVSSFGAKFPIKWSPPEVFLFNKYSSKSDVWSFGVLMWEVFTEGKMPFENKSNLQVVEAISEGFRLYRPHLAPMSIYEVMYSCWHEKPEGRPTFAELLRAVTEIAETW

[11] = target: T4, Tyrosine-protein kinase TXK (Homo sapiens); conditions: at 10 µM
[12] = target: T5, Serine/threonine-protein kinase ULK3 (Homo sapiens) (UniProt Q6PHR2); conditions: at 1 µM
T5 sequence (whole entry): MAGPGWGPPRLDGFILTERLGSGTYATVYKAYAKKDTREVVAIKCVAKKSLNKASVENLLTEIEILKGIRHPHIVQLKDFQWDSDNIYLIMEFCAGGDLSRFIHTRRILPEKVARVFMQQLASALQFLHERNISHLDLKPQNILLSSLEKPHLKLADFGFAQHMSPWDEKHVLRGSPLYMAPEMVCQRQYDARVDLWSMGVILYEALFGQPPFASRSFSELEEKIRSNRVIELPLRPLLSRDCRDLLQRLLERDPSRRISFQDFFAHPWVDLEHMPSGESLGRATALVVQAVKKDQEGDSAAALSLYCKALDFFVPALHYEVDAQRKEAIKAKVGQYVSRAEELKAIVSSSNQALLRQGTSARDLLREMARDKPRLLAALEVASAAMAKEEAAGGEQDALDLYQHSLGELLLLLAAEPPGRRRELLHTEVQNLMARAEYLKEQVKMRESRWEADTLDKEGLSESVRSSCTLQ

[13] = target: T5, Serine/threonine-protein kinase ULK3 (Homo sapiens); conditions: at 10 µM
[14] = target: Serine/threonine-protein kinase WNK2 (Homo sapiens) (UniProt Q9Y3S1); conditions: at 1 µM;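 note: residual WNK2 kinase activity expressed as percent of uninhibited control, assayed in MOPS buffer at pH 7.0 containing EDTA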
[15] = target: BDNF/NT-3 growth factors receptor (Homo sapiens) (UniProt Q16620); conditions: at 1 µM
[16] = target: BDNF/NT-3 growth factors receptor (Homo sapiens) (UniProt Q16620); conditions: at 10 µM
[17] = target: T6, Serine/threonine-protein kinase ULK2 (Homo sapiens) (UniProt Q8IYT8); conditions: at 1 µM
T6 sequence (whole entry): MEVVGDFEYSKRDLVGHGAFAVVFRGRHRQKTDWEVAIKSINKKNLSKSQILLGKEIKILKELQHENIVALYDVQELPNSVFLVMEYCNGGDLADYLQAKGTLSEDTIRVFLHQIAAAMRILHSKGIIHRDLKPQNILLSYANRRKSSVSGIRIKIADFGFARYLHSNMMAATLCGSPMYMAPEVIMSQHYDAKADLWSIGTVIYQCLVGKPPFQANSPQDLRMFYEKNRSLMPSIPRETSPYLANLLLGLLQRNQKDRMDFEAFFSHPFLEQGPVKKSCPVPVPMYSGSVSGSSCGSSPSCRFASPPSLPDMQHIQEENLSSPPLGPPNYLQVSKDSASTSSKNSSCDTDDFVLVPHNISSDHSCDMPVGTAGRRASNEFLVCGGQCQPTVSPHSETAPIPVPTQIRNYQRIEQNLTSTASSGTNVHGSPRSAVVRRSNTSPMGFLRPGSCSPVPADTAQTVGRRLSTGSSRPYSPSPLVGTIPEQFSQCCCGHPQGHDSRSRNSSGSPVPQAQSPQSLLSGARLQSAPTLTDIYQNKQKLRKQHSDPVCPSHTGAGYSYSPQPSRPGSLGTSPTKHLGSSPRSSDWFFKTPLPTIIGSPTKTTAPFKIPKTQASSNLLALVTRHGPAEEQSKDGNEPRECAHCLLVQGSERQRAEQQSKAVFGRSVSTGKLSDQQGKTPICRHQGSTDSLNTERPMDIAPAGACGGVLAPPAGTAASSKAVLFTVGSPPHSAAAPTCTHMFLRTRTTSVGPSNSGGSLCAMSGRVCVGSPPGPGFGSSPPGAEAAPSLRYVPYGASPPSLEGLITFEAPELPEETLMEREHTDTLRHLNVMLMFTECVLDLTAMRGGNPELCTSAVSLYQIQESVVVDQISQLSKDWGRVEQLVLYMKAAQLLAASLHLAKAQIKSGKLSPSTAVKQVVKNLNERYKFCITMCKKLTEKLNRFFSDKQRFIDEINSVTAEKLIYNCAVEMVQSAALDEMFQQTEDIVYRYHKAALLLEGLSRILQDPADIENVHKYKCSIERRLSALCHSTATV

[18] = target: T6, Serine/threonine-protein kinase ULK2 (Homo sapiens); conditions: at 10 µM
[19] = target: Serine/threonine-protein kinase VRK2 (Homo sapiens) (UniProt Q86Y07); conditions: at 1 µM
[20] = target: Serine/threonine-protein kinase VRK2 (Homo sapiens) (UniProt Q86Y07); conditions: at 10 µM

Serine/threonine-protein kinase VRK2 (Homo sapiens), sequence (Q86Y07 whole entry): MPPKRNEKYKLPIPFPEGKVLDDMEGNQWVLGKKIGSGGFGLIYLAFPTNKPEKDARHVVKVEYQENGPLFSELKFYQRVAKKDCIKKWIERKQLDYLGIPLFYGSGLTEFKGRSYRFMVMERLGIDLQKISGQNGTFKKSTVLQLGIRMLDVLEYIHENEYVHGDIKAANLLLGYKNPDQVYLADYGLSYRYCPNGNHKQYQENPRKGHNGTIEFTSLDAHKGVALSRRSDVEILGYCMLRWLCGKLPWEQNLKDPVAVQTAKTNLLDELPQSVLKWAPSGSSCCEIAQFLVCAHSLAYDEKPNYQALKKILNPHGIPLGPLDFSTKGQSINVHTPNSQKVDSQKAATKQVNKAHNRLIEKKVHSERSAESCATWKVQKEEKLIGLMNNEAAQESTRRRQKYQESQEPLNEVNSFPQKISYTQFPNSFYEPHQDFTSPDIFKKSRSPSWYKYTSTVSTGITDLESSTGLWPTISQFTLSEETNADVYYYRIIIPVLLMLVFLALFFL
High affinity nerve growth factor receptor (Homo sapiens), sequence (P04629 33-796 limits assumed): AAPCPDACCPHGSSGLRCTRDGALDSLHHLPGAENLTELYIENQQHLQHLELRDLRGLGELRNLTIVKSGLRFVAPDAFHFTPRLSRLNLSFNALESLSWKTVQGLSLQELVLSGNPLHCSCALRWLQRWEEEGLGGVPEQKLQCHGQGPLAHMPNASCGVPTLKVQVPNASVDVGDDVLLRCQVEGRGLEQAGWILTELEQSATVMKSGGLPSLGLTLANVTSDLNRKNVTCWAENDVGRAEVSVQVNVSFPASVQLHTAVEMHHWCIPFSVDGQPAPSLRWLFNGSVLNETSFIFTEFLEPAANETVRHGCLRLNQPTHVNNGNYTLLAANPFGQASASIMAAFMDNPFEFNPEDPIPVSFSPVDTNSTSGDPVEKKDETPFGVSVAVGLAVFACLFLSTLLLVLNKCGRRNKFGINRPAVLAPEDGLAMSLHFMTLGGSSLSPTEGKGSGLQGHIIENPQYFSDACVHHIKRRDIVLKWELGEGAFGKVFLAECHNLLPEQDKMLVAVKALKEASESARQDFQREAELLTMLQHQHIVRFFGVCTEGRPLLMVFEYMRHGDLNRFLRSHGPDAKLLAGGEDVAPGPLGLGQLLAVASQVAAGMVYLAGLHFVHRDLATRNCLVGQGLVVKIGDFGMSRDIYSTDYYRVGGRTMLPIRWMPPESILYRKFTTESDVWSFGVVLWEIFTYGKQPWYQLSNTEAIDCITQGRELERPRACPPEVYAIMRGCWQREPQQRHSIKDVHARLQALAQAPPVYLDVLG
Angiopoietin-1 receptor (Homo sapiens), sequence (Q02763 whole entry): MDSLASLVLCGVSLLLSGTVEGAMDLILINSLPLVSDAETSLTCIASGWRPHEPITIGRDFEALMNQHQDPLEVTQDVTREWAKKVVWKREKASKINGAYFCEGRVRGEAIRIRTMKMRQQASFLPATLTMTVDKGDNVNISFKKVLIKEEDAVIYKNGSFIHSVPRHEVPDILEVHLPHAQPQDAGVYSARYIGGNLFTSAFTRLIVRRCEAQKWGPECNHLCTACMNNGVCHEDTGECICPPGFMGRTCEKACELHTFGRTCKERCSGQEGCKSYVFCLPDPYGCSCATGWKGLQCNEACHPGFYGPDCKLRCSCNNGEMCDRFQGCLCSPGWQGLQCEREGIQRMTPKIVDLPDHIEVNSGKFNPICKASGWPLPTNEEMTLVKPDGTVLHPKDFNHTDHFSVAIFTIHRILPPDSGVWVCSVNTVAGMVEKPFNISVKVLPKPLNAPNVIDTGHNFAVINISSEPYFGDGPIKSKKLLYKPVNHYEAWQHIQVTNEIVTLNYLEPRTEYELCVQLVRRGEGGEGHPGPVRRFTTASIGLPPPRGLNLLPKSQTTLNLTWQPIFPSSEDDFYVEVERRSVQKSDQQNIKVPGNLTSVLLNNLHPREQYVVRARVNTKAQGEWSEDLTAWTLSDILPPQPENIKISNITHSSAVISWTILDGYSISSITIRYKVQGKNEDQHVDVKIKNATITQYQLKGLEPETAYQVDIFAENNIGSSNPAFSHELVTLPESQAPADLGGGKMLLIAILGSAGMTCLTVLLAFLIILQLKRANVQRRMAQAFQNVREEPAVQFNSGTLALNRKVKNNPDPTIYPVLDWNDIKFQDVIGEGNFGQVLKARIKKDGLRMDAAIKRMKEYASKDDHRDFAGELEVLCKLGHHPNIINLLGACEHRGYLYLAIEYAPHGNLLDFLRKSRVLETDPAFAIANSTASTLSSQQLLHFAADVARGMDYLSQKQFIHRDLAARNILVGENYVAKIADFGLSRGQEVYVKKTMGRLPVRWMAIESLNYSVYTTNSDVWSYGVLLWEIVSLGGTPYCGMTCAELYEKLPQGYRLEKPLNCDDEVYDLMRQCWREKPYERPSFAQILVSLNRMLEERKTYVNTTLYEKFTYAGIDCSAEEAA
Serine/threonine-protein kinase WNK2 (Homo sapiens), sequence (Q9Y3S1 whole entry): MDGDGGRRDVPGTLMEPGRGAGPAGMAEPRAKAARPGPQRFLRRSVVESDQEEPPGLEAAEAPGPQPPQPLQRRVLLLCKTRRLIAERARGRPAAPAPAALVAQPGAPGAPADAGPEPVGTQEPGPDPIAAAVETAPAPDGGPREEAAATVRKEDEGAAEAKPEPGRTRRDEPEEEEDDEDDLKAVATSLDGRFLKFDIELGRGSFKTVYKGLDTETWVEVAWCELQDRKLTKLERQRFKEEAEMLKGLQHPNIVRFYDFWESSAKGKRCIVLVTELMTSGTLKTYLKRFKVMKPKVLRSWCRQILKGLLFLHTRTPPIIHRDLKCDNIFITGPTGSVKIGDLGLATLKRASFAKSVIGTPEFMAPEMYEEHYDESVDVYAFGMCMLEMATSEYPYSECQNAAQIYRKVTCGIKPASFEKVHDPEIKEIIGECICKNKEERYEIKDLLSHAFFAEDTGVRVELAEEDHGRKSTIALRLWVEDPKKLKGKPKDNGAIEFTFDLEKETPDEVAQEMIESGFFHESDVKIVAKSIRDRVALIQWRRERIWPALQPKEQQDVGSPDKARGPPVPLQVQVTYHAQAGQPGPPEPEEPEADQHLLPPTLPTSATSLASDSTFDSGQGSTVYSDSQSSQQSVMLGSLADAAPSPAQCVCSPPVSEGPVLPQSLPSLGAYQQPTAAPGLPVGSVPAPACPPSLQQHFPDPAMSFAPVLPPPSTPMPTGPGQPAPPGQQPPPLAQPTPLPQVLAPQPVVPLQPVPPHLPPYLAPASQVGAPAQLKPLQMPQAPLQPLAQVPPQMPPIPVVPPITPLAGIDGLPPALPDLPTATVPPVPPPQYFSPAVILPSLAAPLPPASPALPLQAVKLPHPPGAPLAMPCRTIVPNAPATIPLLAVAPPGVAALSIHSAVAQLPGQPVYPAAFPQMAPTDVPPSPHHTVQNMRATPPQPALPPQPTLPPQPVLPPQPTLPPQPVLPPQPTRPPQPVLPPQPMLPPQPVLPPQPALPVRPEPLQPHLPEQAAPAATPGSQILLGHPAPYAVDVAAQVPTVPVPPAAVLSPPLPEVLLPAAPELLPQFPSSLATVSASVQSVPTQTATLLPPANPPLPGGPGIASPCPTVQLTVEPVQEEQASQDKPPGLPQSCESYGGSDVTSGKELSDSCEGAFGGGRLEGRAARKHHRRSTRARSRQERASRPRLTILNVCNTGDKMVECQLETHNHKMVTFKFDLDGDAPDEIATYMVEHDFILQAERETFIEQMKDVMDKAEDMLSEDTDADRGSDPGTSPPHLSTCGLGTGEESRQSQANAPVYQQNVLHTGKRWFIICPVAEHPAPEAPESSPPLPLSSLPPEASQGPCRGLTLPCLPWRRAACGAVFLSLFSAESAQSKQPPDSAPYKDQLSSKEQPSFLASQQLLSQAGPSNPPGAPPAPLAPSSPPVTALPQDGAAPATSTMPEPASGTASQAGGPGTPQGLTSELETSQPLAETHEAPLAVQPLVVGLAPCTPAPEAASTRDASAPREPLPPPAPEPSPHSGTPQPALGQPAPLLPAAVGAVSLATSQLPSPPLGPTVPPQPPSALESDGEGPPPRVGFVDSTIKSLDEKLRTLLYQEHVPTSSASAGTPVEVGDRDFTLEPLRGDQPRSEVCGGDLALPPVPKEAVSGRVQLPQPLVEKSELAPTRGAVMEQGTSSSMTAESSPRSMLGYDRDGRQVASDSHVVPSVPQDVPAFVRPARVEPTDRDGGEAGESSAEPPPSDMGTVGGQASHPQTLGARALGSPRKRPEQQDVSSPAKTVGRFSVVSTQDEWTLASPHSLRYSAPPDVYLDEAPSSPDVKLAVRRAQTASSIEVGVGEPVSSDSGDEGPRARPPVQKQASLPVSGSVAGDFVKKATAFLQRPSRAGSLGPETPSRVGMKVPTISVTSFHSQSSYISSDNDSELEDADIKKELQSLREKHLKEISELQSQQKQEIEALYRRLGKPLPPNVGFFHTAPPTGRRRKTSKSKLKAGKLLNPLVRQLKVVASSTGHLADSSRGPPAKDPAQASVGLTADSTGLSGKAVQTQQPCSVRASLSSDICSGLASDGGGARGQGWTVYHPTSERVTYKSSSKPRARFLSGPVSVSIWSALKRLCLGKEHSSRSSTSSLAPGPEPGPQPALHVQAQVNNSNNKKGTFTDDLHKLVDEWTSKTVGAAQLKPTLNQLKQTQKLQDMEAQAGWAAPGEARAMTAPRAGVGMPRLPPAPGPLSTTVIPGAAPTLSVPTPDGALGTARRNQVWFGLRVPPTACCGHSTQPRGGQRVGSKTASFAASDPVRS

| Compound | residual activity [1] | residual activity [2] | residual activity [3] | residual activity [4] | residual activity [5] | residual activity [6] | residual activity [7] | residual activity [8] | residual activity [9] | residual activity [10] | residual activity [11] | residual activity [12] | residual activity [13] | residual activity [14] | residual activity [15] | residual activity [16] | residual activity [17] | residual activity [18] | residual activity [19] | residual activity [20] |
| --- | --- | --- | --- | --- | --- | --- | --- | --- | --- | --- | --- | --- | --- | --- | --- | --- | --- | --- | --- | --- |
| CC(C)[C@H](CO)Nc1nc(Nc2cc(N)cc(Cl)c2)c2ncn(C(C)C)c2n1 | 86% | 66% | 90% | 61% | 13% | 100% | 52% | 5% | 0% | 63% | 17% | 41% | 8% | 87% (inactive) |  |  |  |  |  |  |
| O=C(CCCc1ccc(-c2ccccc2F)cc1)Nc1ccc(O)cc1 | 103% | 99% |  | 93% | 79% | 83% | 96% | 102% | 54% | 99% | 89% | 101% | 95% | 104% (inactive) | 93% | 100% | 112% | 98% | 102% (inactive) | 96% |
| O=c1cc(N2CCOCC2)oc2c1ccc1ccccc12 | 101% | 82% | 78% | 93% | 96% | 81% | 97% | 106% |  | 90% | 85% | 106% | 94% | 110% (inactive) |  | 102% | 102% | 88% | 105% (inactive) | 90% |
| Nc1ncnc2c1cnn2-c1ccccc1 | 92% | 87% |  | 99% | 90% | 73% | 102% | 91% | 83% |  | 78% |  | 91% |  |  | 97% | 101% | 98% | 102% (inactive) | 90% |
| CCCCc1c(-c2ccc(O)cc2)[nH]c2nccnc12 | 58% | 59% | 85% |  |  |  |  | 61% | 12% |  |  | 73% | 31% |  | 67% | 45% | 87% | 93% |  |  |
| Nc1ncnc2c1c(-c1ccc(Oc3ccccc3)cc1)cn2C1CCCC1 | 94% | 86% | 93% |  |  | 12% | 3% | 26% | -1% | 18% | 1% |  | 45% | 103% (inactive) | 44% | -9% | 98% |  | 85% (inactive) | 72% |
